Assay results reported in PubChem BioAssay (NCATS).
Results filed as inconclusive are left out. Unmarked numbers belong to inactive results. Active and inactive are the calls of the source. The call rests on the fitted dose curve; in most records, active means well fitted curve in either direction with a large enough effect (not every such curve was filed as active); inconclusive means small, poorly fitted or top-dose-only effect, or another doubt; inactive means flat fitted curve, though single readings scatter.

Assay: NFAT Signaling Pathway (AID 444)
Settings: Jurkat NFAT-bla M1, carbachol, beta-lactamase ratio, 5 h; at 17.2 µM (top of the series) unless noted
From the text: NCGC Assay Overview: The nuclear factor of activated T cells (NFAT) family of transcription factors has been found primarily in most immune system cells and some other non-immune cells. NFAT plays the immunomodulatory role, primarily in T-cell activation and differentiation. NFAT target genes are also involved in the regulation of apoptosis and differentiation in non-immune cell types. The NFAT sequence was engineered to the upstream of the ?-lactamase reporter gene and transfected into Jurkat cells with co-transfection of muscarinic receptor1 [provided by Invitrogen Corp]. When an extracellular stimulus, such as carbachol, binds to the GPCR M1 receptor, it stimulates a signaling cascade that activates NFAT response element and ?-lactamase expression by phosphorylating the NFAT binding protein. This cell based ?-lactamase reporter gene assay can accurately monitor any changes occurring along the NFAT pathway, and can be used for screening small molecule inhibitor or activator upon activation by carbachol EC50 concentration. A small molecular library were screened in a titration series resulting in AC50s (can be either IC50s or EC50s).
NCGC Assay Protocol Summary: The cells were prepared in RPMI 1640 medium containing 0.1% dialyzed FBS and 25 mM HEPES at 1.6 x 10^6cell/ml. The assay was performed in 1536-well plate format as follows: 5 ul of cell preparation 23 nl of compounds 1ul of carbachol (final concentration 1 uM) Briefly centrifuge the plates and incubate at 37 °C for 5 hours 1 ul of CCF4 dye mixture Incubate the plates at RT for 1 hour Read the plate in EnVision plate reader (Ex= 405nm, and Em1=460nm and Em2=530nm). The %Activity was determined from the ratio of 460nm/530nm. Data normalization and AC50 calculations were accomplished using GeneData software.
On the % scale 0 is the no-effect control and ±100 the full control effect.

SMILES	activity change, negative = inhibition
CC(C)Cc1[nH]c(=O)c(C#N)c2c1CCC2	18.5%
N[C@@H]1CCc2cc(O)c(O)cc2C1	-2.09% [at 38 µM]
COc1cccc(CN2CCN(C(=O)COc3ccc4ccccc4c3)CC2)c1	13.9%
O=c1[nH]c(=O)n(Cc2ccco2)c(O)c1C=NCc1ccc2c(c1)OCO2	2.74%
C=CCN1CC[C@]23c4c5ccc(O)c4O[C@@H]2C(=O)CC[C@@]3(O)[C@H]1C5	-0.768% [at 38 µM]
CN(C)CCOC(=O)c1cn(Cc2ccccc2)c2ccccc12	-13.6%
Cc1ccc(C)c(C2(O)CC(C)N(C)CC2C)c1 (stereo not given)	9.11%
CCN(CC)CCCC(C)N=C(c1ccccc1)c1c(O)n(C)c(=O)n(C)c1=O (stereo not given)	-29.5%
CC1(C)NCCN2C(=O)CSC21 (stereo not given)	0.762%
CN(C)CCc1nn[nH]n1	-0.26%
CC(C)(O)[C@H]1[C@H]2OC(=O)[C@@H]1[C@]1(O)C[C@H]3O[C@]34C(=O)O[C@H]2[C@]14C (tested in a mixture with another compound)	-0.245% [at 38 µM]
O=c1[nH]c(=O)n(Cc2ccco2)c(O)c1C=NCCN1CCOCC1	-0.917%
Cc1ccc2c(c1)[C@@H]1CN(C)CC[C@@H]1N2C(=O)Nc1cccc(C(F)(F)F)c1	-12.5%
OC(c1ccc(F)cc1)C(c1ccccc1)N1CCOCC1 (stereo not given)	-1.44%
O=P(c1ccccc1)(c1ccccc1)N1CCCCC1	-3.91%
CCCCCC[C@H]1C(=O)O[C@H](C)[C@H](NC(=O)c2cccc(NC=O)c2O)C(=O)O[C@@H](C)[C@H]1OC(=O)CC(C)C	-34.3%
C=CCOC(=O)C1=C(C)OC(N)=C(C#N)C12C(=O)N(CN1CCOCC1)c1ccccc12 (stereo not given)	-2.25%
CN1CCc2c(c(N3CCCCC3)nc3n[nH]c(N)c23)C1	-4.59%
CC(C)(C)OC(=O)c1c(N)n(Cc2ccco2)c2nc3ccccc3nc12	5.75%
N[C@]1(C(=O)O)CC[C@@H](C(=O)O)C1	7.68% [at 38 µM]

SMILES	activity change, negative = inhibition
CCCCCCn1c(O)c(C=NCCN2CCCCC2)c(=O)[nH]c1=O	4.87%
O=C1CC[C@]2(O)[C@H]3Cc4ccc(O)c5c4[C@@]2(CCN3CC2CC2)[C@@H]1O5	9.93%
C[C@@H]1O[C@@H](O[C@H]2C[C@@H](O)[C@]3(CO)[C@@H]4[C@@H](O)C[C@]5(C)[C@H](C6=CC(=O)OC6)CC[C@@]5(O)[C@H]4CC[C@@]3(O)C2)[C@H](O)[C@H](O)[C@@H]1O	-76.4% [at 38 µM] (active)
O=c1[nH]c(=O)n(CCc2ccccc2)c(O)c1C=NCCCn1ccnc1	-27.5%
O=[N+]([O-])c1ccc(O[C@H]2O[C@@H](CO)[C@@H](O)[C@@H](O)[C@@H]2F)c([N+](=O)[O-])c1	14.6% [at 38 µM]
CC(C)(C)NC[C@H](O)c1ccccc1Cl	-15.3% [at 38 µM]
CCN(CC)c1ccc(N=Cc2c(O)n(-c3ccccc3C)c(=O)[nH]c2=O)cc1	-29.8%
CC(=NCCO)c1c(O)n(C)c(=O)n(C)c1=O	-3.31%
CCCSP1(=S)NCCCO1 (stereo not given)	2.72%
CCCCc1nc2ccccc2c(=O)n1-c1ccccc1O	-4.7%
c1ccc(Cn2ccnc2)cc1	-0.8%
CC(=O)[C@@H]1CC[C@@H]2[C@H]3CC[C@H]4C[C@@H](O)CC[C@]4(C)[C@@H]3C(=O)C[C@]21C	-2.4% [at 38 µM]
NCC1(c2ccc3c(c2)OCCO3)CCCC1	-11.3%
C=CCOC(=O)C1=C(C)OC(N)=C(C#N)[C@@]12C(=O)N(CC(N)=O)c1ccccc12	-10.1%
O=C(CN1CCN(CCO)CC1)Nc1ccc(Cl)cc1C(=O)c1ccccc1	5.95%
CCCCSP1(=S)NCCCO1 (stereo not given)	1.86%
CC(C)n1cc2c3c(cccc31)[C@@H]1C[C@H](C(=O)O[C@@H](C)[C@H](C)O)CN(C)[C@H]1C2	-4.79% [at 38 µM]
O=c1[nH]c(=O)n(Cc2ccccc2)c(O)c1C=NCCN1CCOCC1	-7.84%
CCOCCN1CCC(OC(C)=O)C(C)C1 (stereo not given)	-5.87%
CCCN(CC#CCO)CCC	3.75%
